Screening results from PubChem BioAssay.
This is a sample that favours compounds with a hit; in the whole collection about 1.5% have one here.
ANO1 block – TMEM16A chloride channel inhibitors, primary screen, cell-based, HTS | AID 588511, 2011 | hit rate 1.2% among 310,000 | Anoctamin-1 (Mus musculus), Q8BHY3 | HEK293 TMEM16A/YFP iodide influx fluorescence, ionomycin | normalized B-score (activity score, 25-100; higher = stronger inhibition) at 10 µM;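 active means ratio plate-corrected score three or more library SD toward inhibition, starting fluorescence score within five deviations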;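 further: score derived from kinetic fluorescence span divided by baseline fluorescence per well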
Target sequence (Q8BHY3 whole entry, looked up): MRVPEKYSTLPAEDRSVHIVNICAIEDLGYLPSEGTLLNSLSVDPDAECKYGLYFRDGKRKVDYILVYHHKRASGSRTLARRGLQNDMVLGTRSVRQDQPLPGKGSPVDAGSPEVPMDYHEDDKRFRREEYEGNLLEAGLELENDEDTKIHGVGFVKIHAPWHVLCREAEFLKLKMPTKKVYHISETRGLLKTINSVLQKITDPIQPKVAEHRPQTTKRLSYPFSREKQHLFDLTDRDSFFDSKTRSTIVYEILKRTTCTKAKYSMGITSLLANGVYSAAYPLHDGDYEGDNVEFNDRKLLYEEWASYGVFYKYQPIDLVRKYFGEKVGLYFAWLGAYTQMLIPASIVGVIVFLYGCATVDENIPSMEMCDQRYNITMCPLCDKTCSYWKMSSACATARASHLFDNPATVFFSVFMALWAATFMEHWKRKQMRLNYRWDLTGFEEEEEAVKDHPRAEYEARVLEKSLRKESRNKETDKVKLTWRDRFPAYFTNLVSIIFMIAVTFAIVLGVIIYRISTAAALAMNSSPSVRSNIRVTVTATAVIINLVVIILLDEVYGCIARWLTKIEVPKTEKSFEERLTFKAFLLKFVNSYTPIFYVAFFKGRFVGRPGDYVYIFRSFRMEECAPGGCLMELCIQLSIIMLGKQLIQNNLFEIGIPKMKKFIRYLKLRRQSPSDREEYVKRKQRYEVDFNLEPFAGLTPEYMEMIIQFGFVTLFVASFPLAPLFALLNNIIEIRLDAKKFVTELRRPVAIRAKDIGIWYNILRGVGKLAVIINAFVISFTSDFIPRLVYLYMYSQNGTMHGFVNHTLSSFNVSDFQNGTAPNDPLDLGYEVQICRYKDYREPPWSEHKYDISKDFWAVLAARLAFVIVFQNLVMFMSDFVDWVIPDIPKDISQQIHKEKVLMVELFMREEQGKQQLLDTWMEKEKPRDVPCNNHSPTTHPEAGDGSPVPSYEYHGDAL
iPSC survival up – enhancers of single-cell hiPSC survival, primary screen, ATPlite luminescence. 100% = ROCK inhibitor wells, 0% = DMSO. survival enhancement, % at 20 µM. hit rate 0.044% among 360,000. AID 602274, 2012; in the data active means survival enhancement above about 18%;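 further: cells exposed to compounds for 16 hours before the ATP read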
DAGLB inh – DAGLB lipase inhibitors, primary screen, biochemical, fluorescence, HTS; Diacylglycerol lipase-beta (Homo sapiens), Q8NCG7; HEK293T DAGLB membrane lysate, EnzChek fluorogenic substrate; inhibition, % at 5.17 µM; hit rate 0.059% among 340,000; in the data active means inhibition above about 34%
ABCB6 inh 2 – ABCB6 transporter inhibitors, primary screen, K562-ABCB6 cells, flow cytometry, MLPCN library; ATP-binding cassette sub-family B member 6 (Homo sapiens), Q9NP58; K562-ABCB6 porphyrin accumulation, 1 h; hits give low values; fluorescence ratio to DMSO, % at 10 µM; hit rate 0.19% among 360,000;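 active means fluorescence ratio to DMSO below 75%, the collection mean minus 3 SD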;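 further: signal is porphyrin accumulated inside mitochondria; lower ratio means ABCB6 inhibition with less porphyrin fluorescence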
ANO1 activ – TMEM16A chloride channel activators or potentiators, primary screen, cell-based, HTS; Anoctamin-1 (Mus musculus), Q8BHY3; HEK293 TMEM16A/YFP-H148Q/I152L, iodide quench fluorescence; hits give low values; B-score at 10 µM; hit rate 0.3% among 340,000; AID 623877, 2012;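 active means fluorescence-ratio B-score plate-corrected deviation score at least 3 library SD below zero, with starting fluorescence score within 5 deviations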;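 further: channel opened by trigger with iodide after compound preincubation; score built on the fluorescence ratio of max minus min over baseline; more negative score means more quench and so TMEM16A activation or potentiation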
Large screens that a line does not name were inactive.

COC(=O)c1ccc(COc2cccc3c2CCN(Cc2ccccc2)C3=O)o1	none
CN(Cc1cccc(-n2cccn2)c1)C(=O)CCc1nnc(C2CCCCC2)o1	ANO1 activ -6.4
O=C(Nc1cccc(/C=C/c2ccccn2)c1)c1ccc(-n2cncn2)c([N+](=O)[O-])c1	ANO1 block 25
Fc1cccc(Cc2c(-c3cccc(Cl)c3)nc3c(Cl)cc(C(F)(F)F)cn23)c1	none (no result: ANO1 block, DAGLB inh, ANO1 activ)
CCCCc1c(-c2ccc(F)cc2)ncn1CCc1ccccc1OC	none (no result: ANO1 block, DAGLB inh, ANO1 activ)
CCOC(=O)C1CCN(C(=O)c2ccc(OCC(=O)Nc3cccc(C(F)(F)F)c3)cc2)CC1	none
CN(C)S(=O)(=O)c1cc(NC(=O)COC(=O)Cc2ccc(Cl)cc2Cl)ccc1Cl	none
COc1ccc(NC(=O)c2cc(-c3ccncc3)nc3ccc(Br)cc23)cc1OC	ANO1 block 100
CC1=C(C(=O)N(C(C)C)C(C)C)CC(CC(=O)NCCc2ccccn2)C(=O)N1Cc1ccc(C(C)(C)C)cc1 (stereo unspecified)	none (no result: ANO1 block, DAGLB inh, ANO1 activ)
O=[N+]([O-])c1ccc(OCc2nnc(-c3ccccc3)o2)cc1	ANO1 block 100
CC(=O)Nc1cccc(-c2ccnc3c2CC(C(=O)Nc2cccc(OC(F)(F)F)c2)O3)c1 (stereo unspecified)	none (no result: ANO1 block, DAGLB inh, ANO1 activ)
CN1CCN(c2ccc(CNC[C@H]3O[C@@H](n4cnc5c(=O)[nH]c(N)nc54)[C@H](O)[C@@H]3O)c(F)c2)CC1	none (no result: ANO1 block, DAGLB inh, ANO1 activ)
Cc1cc(C)cc(CC(=O)N2CCC2(C)C(=O)NS(=O)(=O)c2ccccc2)c1 (stereo unspecified)	none (no result: ANO1 block, DAGLB inh, ANO1 activ)
CC(C)(C)C1CCC(OCC(O)CN2CCN(c3ccccc3)CC2)CC1 (stereo unspecified)	none
O=[N+]([O-])c1ccc(NC(=S)NCCc2ccc(Cl)cc2)cc1	ANO1 block 100
O=C(Nc1ccc(Br)cc1)C1CC(c2c(F)cccc2Cl)=NO1 (stereo unspecified)	ANO1 block 25
O=C(NCC(c1ccco1)N1CCN(c2ccccc2)CC1)C1CCCCC1 (stereo unspecified)	none (no result: ANO1 block, ANO1 activ)
COc1ccccc1CN1C[C@@H]2C[C@@H](C3=Cc4cccc(OC)c4OC3)N3CCC[C@@]23C1=O	ANO1 activ -4.71
CSc1nc(Cl)c(Cc2ccc(OC(C)C)cc2)c(N2CCOCC2)n1	ANO1 block 100
Nn1c(SCC(=O)Nc2ccc(F)cc2)nnc1C1CCCCC1	none
COc1ccccc1NOC(=O)CCOc1ccccc1	none (no result: ANO1 block)
CCCCC1=CC2=CC(=O)C(C)(OC(=O)CC)C(=O)C2=CN1C(CO)CO (stereo unspecified)	ANO1 activ -5.81
Cc1cccc(C(=O)NC(=S)NNC(=O)c2ccc(Cl)cc2)c1	ANO1 block 25
O=C(O)c1ccc(Cl)cc1Nc1nc2cc(Cl)ccc2o1	ANO1 block 25
O=C(CSc1nnnn1C1CC2CCC1C2)Nc1ccnc2ccccc12 (stereo unspecified)	ANO1 block 100
COC(=O)COc1ccc(S(=O)(=O)NCc2ccc3c(c2)OCO3)cc1C	none
C#CCOCCOCCOCCNc1nc(N2CCN(C(=O)CCCCCCCCCCNC(=O)[C@H]([C@@H](C)CC)n3cc(CCCCN=C(N)N)nn3)CC2)nc(N2CCN(C(=O)CCCCCCCCCCNC(=O)[C@H](CCCN=C(N)N)n3cc(C[C@@H](C)CC)nn3)CC2)n1	ANO1 block 25 (no result: iPSC survival up, DAGLB inh, ABCB6 inh 2, ANO1 activ)
Brc1cc2c(cc1Br)OCCOCCOCCOCCO2	none
NS(=O)(=O)c1ccc(Oc2ccc(S(N)(=O)=O)cc2)cc1	ANO1 activ -4.9
N#C/C(=C/c1ccc(O)c([N+](=O)[O-])c1)C(=O)Nc1ccccc1	ANO1 block 25
NC(=O)c1cc2cc(Br)ccc2oc1=NCc1ccccc1	ANO1 activ -8.53
COC(=O)CNC(=O)CN1c2cccc3cccc(c23)S1(=O)=O	none
O=C(N/N=C/c1coc2ccccc2c1=O)c1ccc(Cl)cc1	none
O=C(O)CCCN1C(=O)/C(=C/c2ccc(-c3nc4ccccc4s3)o2)SC1=S	ABCB6 inh 2 63
Cc1cc(NC(=O)C2(C)CCN2C(C)C)c2ccccc2n1 (stereo unspecified)	none (no result: ANO1 block, DAGLB inh, ANO1 activ)
CCN(CC)c1ccc(C(=C2C=CC(=[N+](CC)CC)C=C2)c2ccccc2)cc1	ANO1 activ -12 (no result: ANO1 block)
CC1(C(=O)NCCc2ccccc2)Cc2c(-c3cccc(C(N)=O)c3)ccnc2O1 (stereo unspecified)	none (no result: ANO1 block, DAGLB inh, ANO1 activ)
CCOC(=O)C1Cc2ccccc2C(=O)O1 (stereo unspecified)	none
COc1ccc(C(=O)Nc2ccc(S(=O)(=O)Nc3cc(C)nc(C)n3)cc2)cc1OC	ANO1 activ -6.7
O=C(N/N=C/c1cc(Cl)c(O)c(Cl)c1)c1cc2c(ccc3ccccc32)o1	ANO1 block 100
O=[N+]([O-])c1ccc(S(=O)(=O)Nc2ccncc2)cc1	none
CC(C)Cc1ccc(C(C)C(=O)Nc2ccc(O)cc2)cc1 (stereo unspecified)	ANO1 block 100
CC(C)Oc1ccc(C2NC(=O)c3ccccc3O2)cc1 (stereo unspecified)	none
CCC1(c2ccccc2)NC(=O)N(CC(=O)NC2CCCCCC2)C1=O (stereo unspecified)	none (no result: ANO1 block)
O=C(NNC(=S)NC(=O)c1sc2ccccc2c1Cl)c1ccc(Cl)cc1	ANO1 block 100, ANO1 activ -9.3
COc1cccc(CNc2ccc(C)c(Cl)c2)c1	none
CCN(CC)C(=O)CSc1nc(O)c(Cc2ccccc2)c(=O)n1-c1ccc(C)cc1	none
CN(C)c1ccc(P(=O)(OCc2ccccc2)C(O)c2ccncc2)cc1 (stereo unspecified)	ANO1 block 25
CC(=O)C(Cc1ccccc1)NC(=O)CN1c2cccc3cccc(c23)S1(=O)=O (stereo unspecified)	ANO1 activ -9.8 (no result: ANO1 block)
CC1=CC2=NC(=O)/C(=C\c3cc(C)n(-c4ccccc4)c3C)C(=N)N2O1	ANO1 activ -4.95
C[C@H]1CN([C@@H](C)CO)C(=O)c2cccc(NS(=O)(=O)c3ccc(F)cc3)c2O[C@H]1CN(C)S(=O)(=O)c1cn(C)cn1	none (no result: ANO1 block)
Cc1c(C(=O)Oc2cccc3ccccc23)cnn1-c1ccccc1	ANO1 block 100
Cc1cc(C)nc(SCc2nnc(SCC(=O)Nc3ccc(Cl)c(C(F)(F)F)c3)o2)n1	ANO1 block 100
C=CCN1C(=O)C(CC(=O)Nc2ccc(OC)cc2)N(Cc2ccco2)C1=S (stereo unspecified)	ANO1 activ -6.8
Cc1cc(NC(=O)CSc2nnnn2-c2ccc(C)c(C)c2)no1	none (no result: DAGLB inh)
COc1ccc(C(=O)/C(C#N)=N/Nc2ccc([N+](=O)[O-])cc2)cc1	ANO1 block 25
COc1cccc(NC(=O)CN(C)C(=O)c2ccc3ccccc3c2)c1	none
O=[N+]([O-])c1ccc(NN=Cc2cccc3ccccc23)cc1	none (no result: ANO1 block)
